We go through 14 molecules from PubChem BioAssay.

Molecules are shown by their SMILES. Active and inactive are the calls of the source.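 How the source made its calls, unless noted: active means inhibition above 20% together with a positive visual image hit; inconclusive means visual image hit but inhibition not above 20%; inactive means no visual image hit.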

A short description of assay [1]: inhibitors of TNFa-induced NFkB p65 translocation, primary screen, imaging, HUVEC, MLSMR starter and 10KST1 sets (AID 438).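 Further: compound added about 3h40 before a 20 min TNFalpha stimulation.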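 On inhibition: signal is the nuclear over cytoplasmic p65 intensity ratio per well.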 As to conditions: HUVEC TNFa-induced p65 nuclear translocation; cell count: measured here: nuclei count (cytotoxicity indicator), at 2.08 µM; inhibition: at 2 µM, stronger effect = higher value, 0% TNFa-plus-vehicle, 100% no-TNFa wells.
Assay [2] in a line: inhibitors of mutant huntingtin aggregation, primary screen, imaging, exon1htt(103Q)mCFP cells, high-content imaging (AID 483;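 active means visual image review flags a hit and inhibition of aggregation exceeds 20%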;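 further: compound exposure lasted 3 days before fixation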;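 on nuclei count: percent of the per-plate median nuclei count of sample wells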). As to conditions: exon1htt(103Q)mCFP cell line, aggregate imaging, at 2 µM; inhibition of aggregation: stronger effect = higher value; nuclei count: measured here: cell count, toxicity.
The nature of assay [3]: inhibitors of E-selectin induction by TNFa, primary screen, imaging, HUVEC, immunofluorescence, MLSMR starter and 10KST1 sets (AID 487;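 active means visually confirmed hit in the image check and inhibition above 20%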;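 on inhibition: signal is fraction of cell area covered by stained E-selectin grains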;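 on nuclei count: 100% = median nuclei count of all wells on the same plate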). As to conditions: HUVEC TNFalpha-induced E-selectin immunofluorescence imaging, at 2 µM; inhibition: stronger effect = higher value; nuclei count: measured here: cell number, toxicity.
For assay [4], the target named is Voltage-gated potassium channel subunit beta-2 (Rattus norvegicus) (UniProt P62483). Kind of assay: KvBeta enzyme negative modulators, primary screen, biochemical, NADPH fluorescence (AID 622;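 active means fluorescence slope higher than the sample average by over 3 SD, cut at about -0.22 in these data, passing the limit was not always enough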;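 further: slope of raw intensity against log time taken from 70 to 1610 s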). To be noted: recombinant KvBeta, 4-cyanobenzaldehyde reduction, at 10 µM, stronger effect = higher value.
Chain of Voltage-gated potassium channel subunit beta-2 (Rattus norvegicus) (P62483 whole entry, looked up): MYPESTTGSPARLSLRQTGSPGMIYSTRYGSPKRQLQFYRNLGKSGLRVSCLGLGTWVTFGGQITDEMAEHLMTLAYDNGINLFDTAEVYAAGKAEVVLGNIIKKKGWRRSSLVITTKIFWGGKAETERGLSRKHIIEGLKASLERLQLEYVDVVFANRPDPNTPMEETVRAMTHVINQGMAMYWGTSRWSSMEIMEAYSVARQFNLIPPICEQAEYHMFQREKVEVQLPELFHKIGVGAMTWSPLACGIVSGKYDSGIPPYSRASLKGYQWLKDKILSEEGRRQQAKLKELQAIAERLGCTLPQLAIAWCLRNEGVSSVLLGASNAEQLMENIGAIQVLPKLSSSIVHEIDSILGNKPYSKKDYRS
The target is the same in assay [5]. Kind of assay: KvBeta positive modulators, primary screen, biochemical, NADPH fluorescence (AID 623;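 active means NADPH fluorescence slope more negative than the mean of all samples by about 3 SD, 99.7% confidence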;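 further: fluorescence intensity change per second fitted from 20 to 320 s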). As to conditions: Recombinant KvBeta, NADPH fluorescence decrease slope, 10 min; at 10 µM; stronger effect = lower value.
Assay [6] addresses Alpha-2C adrenergic receptor (Homo sapiens) (UniProt P18825). Kind of assay: modulators of alpha2C/GIRK thallium flux, primary screen, cell-based, HEK293 alpha2C/GIRK1/2 (AID 624;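 active means fluorescence slope after compound addition differing from the mean of all screened samples at 99.7% confidence, in either direction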;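 further: slope of fluorescence ratio to pre-addition baseline per second over 15 to 24 s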). As to conditions: thallium flux BTC fluorescence, at 10 µM, actives lie on both sides.
The nature of assay [7]: inhibitors of Sendai virus-induced IRF3 signaling, primary screen, TLR/RLR signaling modifier project, cell-based, Sendai virus stimulus, luciferase, 10K MLSCN set (AID 602276;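 active means inhibition at or above 50% at 10 µM; inactive means inhibition below 50%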;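 further: firefly luciferase from ISG56 promoter only with Renilla not read in this screen; 0% = Sendai virus plus DMSO and 100% = medium plus DMSO without virus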). To be noted: HEK293 RL24 IRF3 luciferase reporter, at 10 µM, stronger effect = higher value.
Assay [8] in a line: inhibitors of poly I:C-induced TLR3 signaling, primary screen, cell-based, poly I:C stimulus, luciferase, 10K MLSCN set (AID 602277;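 active means inhibition of the reporter signal at or above 50%; inactive means inhibition below 50%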). As to conditions: HEK293-TLR3 RL24 IRF3 luciferase reporter, at 10 µM, stronger effect = higher value. In general terms: Reporter assays use an easily measured gene product as a stand-in for the process of interest.

Chain of Alpha-2C adrenergic receptor (Homo sapiens) (P18825 whole entry, looked up): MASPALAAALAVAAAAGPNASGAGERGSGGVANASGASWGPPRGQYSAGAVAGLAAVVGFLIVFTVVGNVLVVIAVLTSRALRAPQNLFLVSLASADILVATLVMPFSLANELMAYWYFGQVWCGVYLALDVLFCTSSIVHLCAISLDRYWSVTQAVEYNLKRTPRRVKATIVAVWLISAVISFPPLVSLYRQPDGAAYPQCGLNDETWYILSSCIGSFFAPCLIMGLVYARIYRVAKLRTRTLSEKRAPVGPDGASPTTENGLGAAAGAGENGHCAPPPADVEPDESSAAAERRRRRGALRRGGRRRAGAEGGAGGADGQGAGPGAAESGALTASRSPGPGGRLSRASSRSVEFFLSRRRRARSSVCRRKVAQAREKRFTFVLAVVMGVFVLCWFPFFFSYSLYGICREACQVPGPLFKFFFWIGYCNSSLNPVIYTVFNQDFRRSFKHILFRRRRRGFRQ

For orientation: inhibition means the relative decrease from the control value, in per cent. Consider `CCCCn1c(SCC(=O)NCc2ccccc2)nc2ccc(N3CCOCC3)cc2c1=O`, for which the cell count in assay [1] was 372. Also, the inhibition in assay [1] was 4.3% (inactive); in assay [3], -28% (inactive); in assay [7] it was -6.72% (inactive); in assay [8] it was 5.47% (inactive). The inhibition of aggregation in assay [2] is 10.3% (inactive). The results for the nuclei count in assay [2] and in assay [3] were 89% and 110%, respectively. For the same molecule, the fluorescence slope in assay [4] is -0.351 (inactive). Also, in assay [5], the NADPH fluorescence slope was 2.2e-06 (inactive). The slope in assay [6] is 0.00561 (inactive).
As for `CCn1cc(C(=O)OCc2ccc(F)cc2)c(=O)c2ccc(C)nc21`, the cell count in assay [1] is 360. For the same molecule, the inhibition in assay [1] is 0.4% (inactive); in assay [3], -16.9% (inactive); in assay [7], 11.6% (inactive); in assay [8], -3.06% (inactive). For the same molecule, in assay [2], the inhibition of aggregation was -17.1% (inactive). The nuclei count in assay [2] turned out to be 102%; in assay [3] it was 98%. In assay [4], the fluorescence slope is -0.428 (inactive). Further, the NADPH fluorescence slope in assay [5] is -2.4e-05 (inactive). Moreover, in assay [6], the slope was 0.00561 (inactive).
In the case of `CC1(C)CC(=O)C(CC(=O)NC(=O)NCc2ccccc2)=C(O)C1`, in assay [1], the cell count was 462. In addition, the inhibition in assay [1] is 3.4% (inactive); in assay [3] it was -65.4% (inactive); in assay [7] it was -1.73% (inactive); in assay [8] it was 7.39% (inactive). In addition, the inhibition of aggregation in assay [2] is 0.1% (inactive). In addition, the nuclei count in assay [2] worked out at 102%; in assay [3], 99.2%. In assay [4], the fluorescence slope was -0.501 (inactive). The NADPH fluorescence slope in assay [5] was 1e-05 (inactive). Also, in assay [6], the slope was 0.00433 (inactive).
Regarding `COc1cccc(OCCn2ccnc2)c1`, the cell count in assay [1] is 305. For the same molecule, the inhibition in assay [1] is -6.6% (inactive); in assay [3] it was -24.7% (inactive); in assay [7] it was -8.26% (inactive); in assay [8] it was -3.22% (inactive). Besides, in assay [2], the inhibition of aggregation is 9.6% (inactive). Further, the nuclei count in assay [2] turned out to be 82.1%; in assay [3], 120%. Also, the fluorescence slope in assay [4] is -0.422 (inactive). Further, the NADPH fluorescence slope in assay [5] was 2e-05 (inactive). Besides, the slope in assay [6] was 0.00692 (inactive).
As to `O=S1(=O)CCC(N=Cc2cc(Br)ccc2O)C1` (centres undefined), in assay [1], the cell count was 500. The inhibition is -13.1% (inactive) in assay [1], 18% (inactive) in assay [3], 17.3% (inactive) in assay [7] and 22.5% (inactive) in assay [8]. For the same molecule, the inhibition of aggregation in assay [2] was 32.5% (inactive). For the same molecule, the nuclei count turned out to be 76.6% in assay [2] and 97.7% in assay [3]. For the same molecule, in assay [4], the fluorescence slope is -0.498 (inactive). Moreover, the NADPH fluorescence slope in assay [5] is -4e-05 (inactive). Further, the slope in assay [6] is 0.0045 (inactive).
As to `CN1C(=O)C(O)(CC(=O)c2ccc(F)cc2)c2cc(Br)ccc21` (centres undefined), the cell count in assay [1] came to 580. Besides, the inhibition in assay [1] is 6% (inactive); in assay [3] it was 16.6% (inactive); in assay [7], 22.4% (inactive); in assay [8], 41.2% (inactive). For the same molecule, the inhibition of aggregation in assay [2] was 22.6% (inactive). For the same molecule, the results for the nuclei count in assay [2] and in assay [3] were 69.5% and 97.6%, respectively. Moreover, the fluorescence slope in assay [4] is -0.436 (inactive). For the same molecule, in assay [5], the NADPH fluorescence slope was -7.2e-05 (inactive). Besides, the slope in assay [6] is 0.0055 (inactive).
For `O=C(OCC#CCSc1nnc(-c2ccncc2)o1)c1cccs1`, the cell count in assay [1] stood at 513. Besides, the inhibition is 5.2% (inactive) in assay [1], -19.4% (inactive) in assay [3], 1.96% (inactive) in assay [7] and 24.8% (inactive) in assay [8]. The inhibition of aggregation in assay [2] was -4.1% (inactive). For the same molecule, the figures for the nuclei count in assay [2] and in assay [3] were 104% and 102%, respectively. The fluorescence slope in assay [4] is -0.426 (inactive). In assay [5], the NADPH fluorescence slope is -2e-05 (inactive). The slope in assay [6] was 0.00642 (inactive).
As for `CC1Cc2ccccc2N1C(=O)CSc1nc2ccccc2n1CC(=O)N1CCOCC1` (centres undefined), the cell count in assay [1] turned out to be 468. Besides, the inhibition was -0.5% (inactive) in assay [1], -68.5% (inactive) in assay [3], 15.4% (inactive) in assay [7] and 2% (inactive) in assay [8]. The inhibition of aggregation in assay [2] was 6.9% (inactive). Moreover, the nuclei count in assay [2] was 111%; in assay [3], 110%. In assay [4], the fluorescence slope is -0.523 (inactive). For the same molecule, the NADPH fluorescence slope in assay [5] was -0.000178 (inactive). In assay [6], the slope is 0.00303 (inactive).
For `COc1ccc(CCNc2oc(-c3ccco3)nc2C#N)cc1`, the cell count in assay [1] was 560. The inhibition in assay [1] is 15.1% (inactive); in assay [3], 35.2% (inactive); in assay [7], -0.514% (inactive); in assay [8], -18.9% (inactive). Further, the inhibition of aggregation in assay [2] was 0.7% (inactive). The nuclei count in assay [2] came out at 103%; in assay [3] it was 84.1%. Also, the fluorescence slope in assay [4] was -0.605 (inactive). Further, the NADPH fluorescence slope in assay [5] is -3.5e-05 (inactive). The slope in assay [6] was 0.00388 (inactive).
`CSc1nc2ccc(S(=O)(=O)N3CCOCC3)cc2s1`: in assay [1], the cell count was determined as 328. The inhibition in assay [1] is -2.2% (inactive); in assay [3], -22% (inactive); in assay [7], 17.9% (inactive); in assay [8] it was 15.4% (inactive). The inhibition of aggregation in assay [2] was 28.3% (inactive). Also, the nuclei count in assay [2] turned out to be 95.2%; in assay [3] it was 129%. For the same molecule, the fluorescence slope in assay [4] was -0.415 (inactive). In assay [5], the NADPH fluorescence slope was -6.4e-05 (inactive). Also, the slope in assay [6] is 0.00411 (inactive).
With `CCOC(=O)N1CCC(NC(=O)C2CCCN(C(=O)c3cc4sccc4n3C)C2)CC1` (centres undefined), in assay [1], the cell count is 762. For the same molecule, the inhibition in assay [1] was -5.8% (inactive); in assay [3], -71.5% (inactive); in assay [7] it was 2.87% (inactive); in assay [8], 25.3% (inactive). For the same molecule, the inhibition of aggregation in assay [2] was -4.7% (inactive). The nuclei count in assay [2] stood at 127%; in assay [3] it was 123%. In addition, the fluorescence slope in assay [4] was -0.556 (inactive). The NADPH fluorescence slope in assay [5] is -4.1e-05 (inactive). Besides, the slope in assay [6] is 0.00546 (inactive).
On to `CC1CCC(NC(=O)C2CCN(c3cnccn3)CC2)CC1` (centres undefined), for which, in assay [1], the cell count was 579. The inhibition was -52% (inactive) in assay [1], -108% (inactive) in assay [3], -0.638% (inactive) in assay [7] and -2.17% (inactive) in assay [8]. Also, the inhibition of aggregation in assay [2] is -0.6% (inactive). Besides, the nuclei count in assay [2] stood at 102%; in assay [3], 116%. Besides, the fluorescence slope in assay [4] was -0.575 (inactive). Besides, the NADPH fluorescence slope in assay [5] was -6.7e-05 (inactive). The slope in assay [6] is 0.00693 (inactive).
Turning to `CCOC(=O)N1CCC(NC(=O)C2CCC(Cn3c(=O)[nH]c4ccccc4c3=O)CC2)CC1` (centres undefined), in assay [1], the cell count was 609. Also, the inhibition in assay [1] is -0.3% (inactive); in assay [3], -89.5% (inactive); in assay [7] it was 6.35% (inactive); in assay [8] it was 20.6% (inactive). In assay [2], the inhibition of aggregation was -10.3% (inactive). For the same molecule, the nuclei count in assay [2] stood at 105%; in assay [3], 101%. Besides, the fluorescence slope in assay [4] is -0.546 (inactive). Besides, in assay [5], the NADPH fluorescence slope was 3.1e-05 (inactive). In addition, the slope in assay [6] is 0.00617 (inactive).
For the molecule `CCOC(=O)N1CCC(NC(=O)CCC(=O)N2CC(C)Oc3ccc(Cl)cc32)CC1` (centres undefined), the cell count in assay [1] worked out at 326. The inhibition is 12.5% (inactive) in assay [1], 13.6% (inactive) in assay [3], 7.09% (inactive) in assay [7] and 6.64% (inactive) in assay [8]. In addition, the inhibition of aggregation in assay [2] was -2.6% (inactive). The nuclei count in assay [2] was 81.9%; in assay [3], 89%. For the same molecule, the fluorescence slope in assay [4] was -0.369 (inactive). Besides, in assay [5], the NADPH fluorescence slope is -5e-05 (inactive). The slope in assay [6] is 0.00486 (inactive).
